We go through 27 compounds from PubChem BioAssay AID707 (Columbia University Molecular Screening Center, 2007).

The whole screen tested about 91,000 compounds, of which about 310 (0.34%) were called active. This excerpt belongs to a sample that is enriched for actives. A number with no mark means an inactive call. Cut-off read from the data, not from the text of the source: active = inhibition above about 80%; inactive = the rest.

In the test the target is Bifunctional epoxide hydrolase 2 (Homo sapiens) (UniProt P34913). The test can be described thus: soluble epoxide hydrolase inhibitors, primary screen, biochemical, human sEH (AID 707). The note with it: recombinant human sEH enzymatic activity assay; at 2 µM; stronger effect = higher value.
Bifunctional epoxide hydrolase 2 (Homo sapiens), sequence (P34913 whole entry, looked up): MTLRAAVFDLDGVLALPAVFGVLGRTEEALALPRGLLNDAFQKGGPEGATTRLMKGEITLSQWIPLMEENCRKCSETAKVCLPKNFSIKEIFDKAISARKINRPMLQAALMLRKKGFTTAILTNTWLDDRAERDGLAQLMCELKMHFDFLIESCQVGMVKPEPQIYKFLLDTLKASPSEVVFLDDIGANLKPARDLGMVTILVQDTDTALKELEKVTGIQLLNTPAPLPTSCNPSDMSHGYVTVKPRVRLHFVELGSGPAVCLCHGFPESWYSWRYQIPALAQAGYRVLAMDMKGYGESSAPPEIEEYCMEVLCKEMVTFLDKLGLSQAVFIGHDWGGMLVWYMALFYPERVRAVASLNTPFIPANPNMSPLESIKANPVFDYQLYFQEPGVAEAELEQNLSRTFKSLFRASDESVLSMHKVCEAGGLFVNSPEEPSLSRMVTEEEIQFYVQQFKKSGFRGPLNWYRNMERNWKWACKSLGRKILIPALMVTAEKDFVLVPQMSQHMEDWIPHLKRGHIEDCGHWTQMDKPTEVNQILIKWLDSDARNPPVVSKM
In the case of `CCOC(=O)/C(=C\c1ccc([N+](=O)[O-])cc1)C(=O)c1cc(C(C)=O)c(Nc2ccccc2)s1`, the inhibition is 10.3%.

For `Cc1ccc(OCC(=O)N/N=C/c2ccncc2)cc1`, the inhibition is -19.2%.

Regarding `CN(C)/C(CN1CCCCC1)=C1\N=C(c2ccccc2)OC1=O`, the inhibition is 6.9%.

Consider `COc1ccc(CCNC(=S)NC(=O)/C=C/c2ccc(C)cc2)cc1OC`, for which the inhibition was -0.9%.

As for `CC1CCN(C(NC(=O)c2ccco2)C(=O)c2ccccc2)CC1` (configuration not stated), the inhibition is -0.8%.

For `Cc1ccc(-c2nnc(-n3nnc4ccccc43)c3ccccc23)cc1`, the inhibition is -3.9%.

Turning to `O=C1CSC(c2ccccc2)N1c1nc(-c2ccc(Cl)cc2Cl)cs1` (configuration not stated), the inhibition is 10.5%.

As for `COc1ccc(OCC(=O)NN2Cc3ccccc3C2=N)cc1`, the inhibition is 4.7%.

As to `C=CCNc1nc(N)c(C(=C(C#N)C#N)c2ccccc2)s1`, the inhibition was 4.9%.

In the case of `O=C(Nc1ccn(Cc2ccccc2F)n1)c1ccc(COc2ccc(Cl)cc2Cl)o1`, the inhibition is 1.6%.

For `CN(C)Cc1ccccc1C1(O)c2ccccc2CSc2ccccc21` (configuration not stated), the inhibition was 5.7%.

As for `CC(C)CC(=O)N1CCC(O)(CS(=O)(=O)Cc2ccccc2)CC1`, the inhibition is 1.9%.

As for `N/C(=N\OC(=O)c1cc(-c2ccccc2)nc2ccccc12)c1ccncc1`, the inhibition was -2%.

For `O=[N+]([O-])c1ccccc1NCc1ccc(Cl)cc1`, the inhibition is -1%.

On to `CCOc1ccc(NC(=O)Nc2cc(C)on2)cc1`, for which the inhibition is 2.9%.

`N#Cc1ccc(-c2ccc(Cl)cc2)nc1Oc1ccc(F)cc1`: the inhibition is 7.8%.

As to `Cc1ccc(-c2csc(N(Cc3ccco3)C(=O)c3cccs3)n2)cc1`, the inhibition is -9.9%.

Regarding `CC(Oc1ccc(Cl)cc1Cl)C(=O)/C=C/N(C)C` (configuration not stated), the inhibition is 15.1%.

Take `CCCCn1c(=S)[nH]c2cc(S(=O)(=O)N3CCCCC3)ccc21`: the inhibition is 6.5%.

Consider `Cc1nn(CC(=O)Nc2nc3ccccc3s2)c(C)c1[N+](=O)[O-]`, for which the inhibition was -6.1%.

For `CCOc1cccc(SCc2noc(C(=O)NC(C)C)c2C(=O)O)c1`, the inhibition was -1.8%.

For the compound `Cc1onc(-c2c(Cl)cccc2Cl)c1C(=O)c1c[nH]c(C(=O)NC2CC2)c1`, the inhibition was 2%.

Regarding `CC(Cc1cccs1)NC(=O)NC1CCCCC1` (configuration not stated), the inhibition was 92.6% (active).

`Cc1occc1C(=O)NNC(=S)NCC(C)C`: the inhibition was -18%.

For `CN(C)/C=C(\C#N)C(=O)c1cccnc1Oc1ccc(F)cc1F`, the inhibition was 12.8%.

Take `Cc1ccsc1C(C(=O)NC1CCCCC1)N(C(=O)Cc1cccs1)C1CC1` (configuration not stated): the inhibition is 5.3%.

Take `CC(CC(=O)Nc1cc(C(F)(F)F)ccc1Cl)c1ccccc1` (configuration not stated): the inhibition is 49.5%.

For orientation: inhibition means the relative decrease from the control value, in per cent.
